Laboratory results as given in the supplement of paper PMC3334620.
In all, about 33,000 sequences were measured (“E-score (-0.5 to 0.5)”: median about -0.0059, highest 2% from about 0.26 on). Many of the other results were omitted from the sample, so the highest values are more common in it than they were.

Target: T1, Cin5 (UniProt P40917)
T1 sequence: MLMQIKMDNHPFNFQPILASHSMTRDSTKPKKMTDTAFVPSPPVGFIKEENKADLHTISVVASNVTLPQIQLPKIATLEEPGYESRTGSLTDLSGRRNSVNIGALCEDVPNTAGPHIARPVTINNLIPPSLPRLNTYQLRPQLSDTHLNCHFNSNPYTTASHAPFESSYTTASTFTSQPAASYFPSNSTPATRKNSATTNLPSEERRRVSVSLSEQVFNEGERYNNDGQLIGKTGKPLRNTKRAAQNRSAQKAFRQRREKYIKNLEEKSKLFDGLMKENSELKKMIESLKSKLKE
Assay: PBM E-score (8-mer binding enrichment) (E-score (-0.5 to 0.5)); higher = stronger / more preferred TF binding
Conditions: protein concentration: 100 nM; construct: GST-full length
Outline: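 PURExpress in vitro transcription/translation supplied GST-tagged yeast transcription factors, either full-length or DNA-binding domain. Applied at about 100-200 nM to universal all-10-mer Agilent arrays double-stranded by primer extension, the bound protein was detected with fluorescent anti-GST. E-scores, modified Wilcoxon-Mann-Whitney statistics, were given by the Universal PBM Analysis Suite to ungapped eight-base words pooled with their reverse complements after masliner normalisation.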

Sequence	PBM E-score
GAAAAACA	-0.0228
CGTGCCGA	-0.115
ATTTGATC	0.0618
ATATTAAC	0.28
AATTAGAG	0.146
TTAGTAAA	0.269
CCCTAATC	0.0683
CGCTTAGA	-0.0919
GGCGTGAA	-0.183
CAGCTTAA	0.0109
AACATAAG	0.328
CCCAAGGC	-0.0737
AATTCCAA	0.0946
AACATAAT	0.346
TATAAAAA	0.176
ATGCTACA	-0.0162
GTGCCAAC	-0.0934
AACGATAT	0.285
GACGCTTA	-0.059
ATCAACGA	0.0637
ATTACCTG	0.113
ACTAATAA	0.221
ACTTCGCC	0.0471
CAGCTTAC	0.312
AAAGCTGA	-0.056

Sequence	PBM E-score
ACTTCATC	-0.0118
GTAACGCA	0.0946
TAGTATCA	0.296
GTTGTTAA	0.284
AGTACGTG	-0.096
ACACGCCT	-0.127
ACTATATA	0.309
GGGGAAAC	-0.0321
CTTTGCGC	0.123
ATAACGAA	0.294
GGTATGAA	0.126
CTATAATA	0.114
GCCGCTCC	-0.305
CGACATAC	0.104
GCCTTTAC	-0.0984
CAGATCGG	-0.0356
ACCGTTTA	-0.034
TAAGCTGA	0.267
CTTGATTA	0.222
CACCACGG	-0.325
CTTATTCC	0.117
AATAGTAC	0.05
CATTTATC	0.0882
ATTAAATC	0.205
ATGACATC	0.248

Sequence	PBM E-score
TATAGCCA	0.111
AATAATCT	0.345
ACGCGCGC	0.158
ACGGTGCA	-0.139
ATTAATTA	0.259
ATAAAGTA	0.264
TAACGGAA	0.322
ACAATTTC	0.139
CATTATCG	0.0028
GAAATTAA	0.273
ATGCTTGG	-0.0358
CTGCATTA	-0.154
AGTAGATC	-0.0135
AATACAAC	0.236
CTAAATAC	0.085
ACCGTAAT	0.223
GTGAGATA	0.164
ACCTATAC	0.0459
CATGATTA	0.321
GAACATAA	0.198
ATTATTCC	0.273
ATGTGAGC	-0.0106
CACTGTTC	-0.108
CATTATAA	0.0881
CCTTGCAC	-0.0869

Sequence	PBM E-score
AAGTTGTG	0.265
AACCCAGA	-0.0895
AGTTGAAG	-0.00489
AAAGATAG	-0.0374
CGCCATCA	-0.202
ACGTAACG	0.214
CCCCACCC	0.153
GGCTGCAC	-0.148
CCCTGGTA	-0.196
GATCTAAA	0.0626
AATGAAAC	0.169
ATATCGAC	0.249
ACAAATTA	0.269
CCCACCCA	0.21
CGCGCCGA	-0.124
ATGATGAA	0.258
TACGATGA	0.12
CTAATCAA	0.301
GTATCAGA	-0.0398
ACCTAATA	0.246
AAATAGAT	0.297
CGCCAAGC	-0.235
GATTACGA	0.434
ATGTAATC	0.383
CGCATCGC	-0.195

Sequence	PBM E-score
AACGATGT	0.0581
GAAACTAA	0.0253
CCCCTCAG	-0.211
GGTATTAA	0.064
TAAGCTTA	0.372
TATGCTCA	0.132
AACAATAT	0.345
ACTGGGAT	0.0399
ATTACGAA	0.295
CATTAACG	0.0883
CGTAATAG	0.223
CTTACACC	-0.0748
ATTTCCCA	0.165
CTGGACGA	-0.129
CATGCTTA	0.259
GGTATAAA	0.154
CACACACA	0.0837
GTATAAAC	0.26
CCGCCTAA	-0.0943
CATTTCGC	0.111
AGATTACG	0.419
AGTATTCA	0.165
CCATAAAA	0.0525
AGAGGAGC	-0.233
CATAGCAA	0.111

Sequence	PBM E-score
ACAGACAA	0.28
ATTAGTAA	0.387
CTATTACA	0.181
CCTATCTC	0.0294
AGTATAAG	0.239
CTATCATA	0.21
ATCCGCGC	-0.0165
CAGCTCCC	-0.305
ATTATACG	0.257
GCATAAAC	0.115
GCGGATCC	-0.0308
CACGGGTA	-0.0916
AACGCGCA	0.0734
GCATTAAA	0.0586
AACAGTCA	-0.041
CAATAATA	0.276
ACTTAATA	0.26
GCTGGGCA	-0.142
GCATAGCA	-0.0462
CCCTCGGC	-0.217
ACTATAGT	0.174
AATGCATG	0.183
ATTTAGTA	0.303
GGTTGAAA	-0.00909
AATTTATC	0.27

Sequence	PBM E-score
CTGTAAGA	-0.00022
GAGTGCGA	-0.11
TGACTCCA	-0.17
TACAAATA	0.239
CTAGTGTC	-0.0545
CGCGATTC	0.124
GCCTCAAA	0.0112
GAGCCACC	-0.354
AAATAGAG	-0.0761
CATCTGCC	-0.0681
AAAAGTTT	0.00197
CATTTTAC	0.263
ATTATTCG	0.288
AACAATAC	0.187
GCTTGAAA	0.0153
AGTGCCCA	0.0274
GCTAAGCA	0.0676
AATCTACC	0.138
TATGTCGA	0.0777
CCCACGTA	-0.0439
ACTTACTA	0.108
AAAAGCTT	-0.127
AGGAACAA	-0.0886
